A selection: hits, their analogues and other compounds. The true share with any hit is near 2.8%.
PAX8 reporter: lowers PAX8-driven luciferase in RMG-I cells. hit rate 1.2% among 360,000. RMG-I TPO-luciferase reporter, SteadyGlo, 24 h. inhibition, % at 12.6 µM. AID 652154;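 active = mean replicate inhibition at least 60% with every replicate also reaching 60%; inconclusive = only one of the two criteria is met; inactive = mean below 60% and not all replicates reaching 60%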;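 also: luciferase light reporting Pax8 driven TPO promoter activity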
TWEAK Fn14 block: TWEAK-Fn14 signaling inhibition; TWEAK-stimulated Fn14 reporter cells, luciferase luminescence, 8 h; AID 1159606; inhibition, % at 10 µM; hit rate 2% among 360,000; in the data active = inhibition above about 50%
TROY signal inh: inhibitors of TROY-dependent NF-kB signaling; AID 1347056; hit rate 0.98% among 360,000; Q293 LMP1-TROYcd NF-kB luciferase reporter, 4 h; inhibition, % at 10 µM;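 active = compounds whose plate-normalised and pattern-corrected inhibition of the luciferase reporter signal at the single screening dose is 50% or more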
EWS-Fli inh: EWS/Fli transcriptional activity inhibition. inhibition, % at 12.6 µM. hit rate 0.67% among 350,000. AID 651661. A673 NR0B1-luciferase reporter, viability-normalised;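 active = mean inhibition of at least 50% after viability correction, with every replicate also passing that limit; inconclusive = mean reaches 50% but only one of two replicates passes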;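 also: firefly luciferase signal divided by Alamar Blue viability fluorescence both relative to DMSO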
LGR2 inh: blocks bursicon-induced cAMP signaling via Drosophila LGR2 | HEK293 LGR2, CRE-luciferase, bursicon-stimulated, 4 h | inhibition, % at 9.99 µM | hit rate 0.35% among 380,000;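 active = drop in luminescence signal, shown as inhibition above about 50% in the replicate tests, limit read from the data, passing the limit was not always enough; inconclusive = probably only some replicates passing the limit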;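 also: agonist challenge used bursicon conditioned medium at about half maximal strength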
A number is an active result; . = inactive; ? = inconclusive; / = no result given.

SMILES | PAX8 reporter | TWEAK Fn14 block | TROY signal inh | EWS-Fli inh | LGR2 inh
CO[C@@H]1CN(C)C(=O)c2ccc(NC(=O)CC(F)(F)F)cc2OC[C@H](C)N(C(=O)c2ccccc2F)C[C@H]1C | . | / | / | / | .
C/C=C/c1ccc([C@@H]2[C@@H](CO)N(C(=O)NC(C)C)[C@H]2CN(C)C(C)=O)cc1 | . | / | / | . | .
CC(=O)c1cccc(NC(=O)c2cccc3c(-c4cccc(C(N)=O)c4)coc23)c1 | . | 83.3 | 63.8 | . | .
C[C@@H]1CCCCO[C@@H](CN(C)C(=O)Nc2cccc3ccccc23)[C@H](C)CN([C@@H](C)CO)C(=O)c2cc(NS(=O)(=O)c3ccc(Cl)cc3)ccc2O1 | . | / | / | . | .
CCCCCc1ccc(-c2ccc(/C=C/C(=O)O)cc2)nc1 | . | 60 | . | / | .
CSc1ccc(S(=O)(=O)N2c3ccccc3CC2C)cc1 (stereo not given) | . | . | . | 51.0 | .
Cc1ccc(NC(=O)c2cc(=O)c3ccccc3o2)cc1S(=O)(=O)N1CCOCC1 | . | . | . | . | .
C[C@H]1CCCCO[C@H](CN(C)C(=O)Nc2cccc3ccccc23)[C@@H](C)CN([C@@H](C)CO)C(=O)c2cc(NS(=O)(=O)c3ccccc3)ccc2O1 | 72 | / | / | . | .
Cc1nc2ccccn2c1-c1csc(Nc2cccc(O)c2)n1 | . | . | . | . | .
c1ccc(-c2cn(-c3ccccc3)c3[n+]2CCCS3)cc1 | . | . | . | . | .
Cc1ccc2nc(C)cc(Nc3ccc([N+](=O)[O-])cc3)c2c1 | 96 | . | . | . | ?
Cc1ccc(S(=O)(=O)Nc2cccc3c2O[C@@H](CN(C)Cc2ccc(Cl)c(Cl)c2)[C@H](C)CN([C@@H](C)CO)C3=O)cc1 | . | / | / | . | .
CO[C@H]1CN(C)C(=O)c2cc(NS(C)(=O)=O)ccc2OC[C@H](C)N(C)C[C@@H]1C | . | / | / | . | .
Cc1ccc(C(=O)Nc2ccccc2C(=O)NCc2ccco2)cc1S(=O)(=O)N1CCCCC1 | . | 51.7 | . | / | /
Cc1ccccc1-c1cc(C(=O)Nc2sc(C)c(C)c2C(N)=O)c2ccccc2n1 | / | . | . | / | /
CC(=O)Oc1ccc(/C=C/c2nc3ccccc3c(=O)o2)cc1 | . | 79 | 50 | . | 59
Cc1nc2c(-c3ccc(F)cc3)cnn2c(N)c1-c1ccc(F)cc1 | . | 78 | 74 | . | .
CC(C)CC(NC(=O)c1ccco1)C(=O)Nc1ccc2c(c1)OCCO2 (stereo not given) | . | 76.1 | . | . | .
CCCCOc1ccc(C(=O)Nc2ccc(N3CCN(C(=O)C(C)C)CC3)cc2)cc1 | / | 59 | . | / | /
O=C(Nc1cccc(-c2ccc(N3CCCCC3)nn2)c1)C(F)(F)F | 94.7 | 97.1 | 71.5 | / | 82.5
O=C(Nc1ccn(Cc2ccccc2F)n1)c1ccc(COc2ccc(Br)cc2)cc1 | / | 51 | . | / | .
COc1ccc(-c2cn[nH]c2-c2ccc(OCc3ccc([N+](=O)[O-])cc3)cc2O)cc1 | . | 78 | . | . | .
Cc1ccc(/C=C2\SC(=S)N(CCCC(=O)Nc3ccccn3)C2=O)cc1 | / | 79.4 | 67.7 | / | /
C[C@@H]1CN([C@@H](C)CO)C(=O)CCCn2cc(nn2)CO[C@@H]1CN(C)Cc1ccc2c(c1)OCCN2C | / | / | / | . | .
CN1CCN(C(=O)C[C@@H]2CC[C@H]3[C@@H](COC[C@H](O)CN3CC3CCCC3)O2)CC1 | . | / | / | / | .
SMILES | PAX8 reporter | TWEAK Fn14 block | TROY signal inh | EWS-Fli inh | LGR2 inh
Cc1c(/N=C(\[O-])Nc2ccc(Br)cc2)sn[n+]1C | . | 68 | . | . | 82
COc1cccc(-c2ccc3c(c2)[C@@H]2[C@@H](CCN2S(=O)(=O)c2ccccc2C)[C@H](CO)N3C)c1 | 82 | / | / | . | .
COCC(=O)Nc1ccc2c(c1)C(=O)N(C)C[C@H](OC)[C@@H](C)CN(C(=O)NC(C)C)[C@@H](C)CO2 | / | / | / | . | .
Cc1sc(NC(=O)/C=C/C(=O)O)c(C(N)=O)c1-c1ccc(C(C)(C)C)cc1 | . | . | . | . | .
CCCNS(=O)(=O)c1ccc(CCC(=O)Nc2cc(Cl)ccc2Oc2ccccc2)cc1 | / | 66 | . | / | /
COc1cccc(/C=C2\SC(=S)N(CCCC(=O)N(CCO)c3ccccc3)C2=O)c1 | 65.0 | . | . | . | .
N#CCSc1nc2ccccc2c2nc3ccccc3n12 | . | 57 | . | / | .
Cc1cc(/C=N/NC(=O)c2cccc([N+](=O)[O-])c2)c(C)n1-c1ccc(Cl)cc1Cl | / | 95 | / | / | /
Cc1noc(C)c1S(=O)(=O)Nc1ccc2c(c1)C(=O)N([C@H](C)CO)C[C@@H](C)[C@H](CN(C)Cc1ccc(C(F)(F)F)cc1)OCCCC[C@H](C)O2 | 71.9 | / | / | / | .
CSc1ncc(Cl)c(C(=O)Nc2ccc(C)c(C)c2)n1 | . | . | . | . | .
O=S(=O)(Nc1nc2ccccc2nc1N1CCc2ccccc2C1)c1ccc(Cl)cc1 | . | 71.9 | . | / | .
Oc1ccc(/C=N/Nc2nc(-c3ccc(Cl)cc3)cc(C(F)(F)F)n2)cc1 | . | 79 | . | . | /
CC(/C=N/NC(=O)c1cc(-c2ccc(Cl)cc2)nc2ccccc12)=C\c1ccco1 | 87 | . | . | / | .
O=S1(=O)CCN(Cc2csc(-c3cccs3)n2)CC1 | . | . | . | . | .
CC(C)NC(=O)N(C)C[C@@H]1Oc2ncc(C#CC3CCCC3)cc2C(=O)N([C@@H](C)CO)C[C@H]1C | / | / | / | . | .
C[C@@H]1CN([C@@H](C)CO)C(=O)c2c(c3ccccc3n2C)-c2ccccc2CO[C@@H]1CN(C)C(=O)Nc1cccc(F)c1 | / | / | / | . | .
Cc1noc(C)c1NC(=O)N(C)C[C@H]1OCCCC[C@H](C)Oc2ccc(NC(=O)NC(C)C)cc2C(=O)N([C@@H](C)CO)C[C@H]1C | . | / | / | . | .
Cc1ccc(S(=O)(=O)Nc2ccc3c(c2)C(=O)N([C@@H](C)CO)C[C@H](C)[C@@H](CN(C)S(=O)(=O)c2ccc(C)cc2)OCCCC[C@@H](C)O3)cc1 | . | / | / | . | .
Cc1c(C(=O)N2CCN(c3ccc([N+](=O)[O-])cc3)CC2)oc2ccccc12 | . | . | . | . | .
COc1ccc(-c2cc(-c3ccc(OC)cc3)c(C#N)c(SC)n2)cc1 | / | . | . | / | /
Cn1c(=O)c(C(=O)Nc2ccccn2)c(O)c2ccccc21 | / | 56 | . | / | /
COc1ccc(CN2C[C@H](O)COC[C@H]3O[C@@H](CC(=O)NCc4ccncn4)CC[C@@H]32)cc1 | . | / | / | . | .
COc1ccc(Cc2[nH]n3c(=O)c(Cl)c(C)nc3c2-c2ccccc2)cc1 | . | . | 69 | . | .
Cc1cc(C(=O)Nc2ccc(N3CCCCC3)cc2)no1 | . | 73 | . | . | ?
Nc1ccc2c(c1)C(=O)C(=O)c1ccccc1-2 | / | 105 | 59 | / | /
SMILES | PAX8 reporter | TWEAK Fn14 block | TROY signal inh | EWS-Fli inh | LGR2 inh
Cc1ccccc1N1CN(Cc2ccco2)CNC1=S | 61 | . | . | . | .
COc1ccc(/C=C(\C#N)C(=O)NC(C)c2ccccc2)cc1O (stereo not given) | . | . | . | . | .
O=C(N/N=C/c1cc(Br)ccc1O)c1ccncc1 | . | . | . | . | .
Cc1ccc(NC2=Nc3ccccc3CS2)cc1 | / | 74 | . | / | /
Cc1ccc(S(=O)(=O)N2C[C@H](O)COC[C@@H]3O[C@@H](CC(=O)N[C@H]4CCN(Cc5ccccc5)C4)CC[C@H]32)cc1 | . | / | / | . | .
COc1cc(OC)c(OC)cc1/C=N/Nc1nc2ccccc2[nH]1 | . | . | . | . | .
COc1ccc2nc(C)cc(Nc3ccc(N4CCN(C)CC4)cc3)c2c1 | . | . | . | 80 | .
Cc1nc(-c2ccc(O)c(O)c2)cs1 | / | . | . | / | /
